In ChEMBL document CHEMBL3433997, “St. Jude Leishmania screening dataset” (2016) one finds inhibition data, which are given here for four compounds.

Type in all cases: functional
For test [1], the target named is Solute carrier family 2, facilitated glucose transporter member 1 (Homo sapiens) (UniProt P11166). Briefly: ST_JUDE_LEISH: Cytotoxicity at 2uM final concentration against transgenic Leishmania Mexicana promastigotes LmGLUT1 that are glucose transport deficient and complemented with the human glucose transporter GLUT1. Activity is measured by DNA content using SYBR green in vitro.

Test [2] deals with Hexose transporter 1 (Plasmodium falciparum) (UniProt O97467). Briefly: ST_JUDE_LEISH: Cytotoxicity at 2uM final concentration against transgenic Leishmania Mexicana promastigotes LmPfHT that are glucose transport deficient and complemented with the Plasmodium falciparum hexose transporter. Activity is measured by DNA content using SYBR green in vitro.
Test [3] has as its target Glucose transporter (Leishmania mexicana) (UniProt O61059). The test is described as follows: ST_JUDE_LEISH: Cytotoxicity at 2uM final concentration against transgenic Leishmania Mexicana promastigotes LmGT2 that are glucose transport deficient and complemented with the L. Mexicana glucose transporter 2. Activity is measured by DNA content using SYBR green in vitro.

The term inhibition denotes the change of the read-out against control, counted positive when it falls.

Sequence of Solute carrier family 2, facilitated glucose transporter member 1 (Homo sapiens) (P11166 whole entry): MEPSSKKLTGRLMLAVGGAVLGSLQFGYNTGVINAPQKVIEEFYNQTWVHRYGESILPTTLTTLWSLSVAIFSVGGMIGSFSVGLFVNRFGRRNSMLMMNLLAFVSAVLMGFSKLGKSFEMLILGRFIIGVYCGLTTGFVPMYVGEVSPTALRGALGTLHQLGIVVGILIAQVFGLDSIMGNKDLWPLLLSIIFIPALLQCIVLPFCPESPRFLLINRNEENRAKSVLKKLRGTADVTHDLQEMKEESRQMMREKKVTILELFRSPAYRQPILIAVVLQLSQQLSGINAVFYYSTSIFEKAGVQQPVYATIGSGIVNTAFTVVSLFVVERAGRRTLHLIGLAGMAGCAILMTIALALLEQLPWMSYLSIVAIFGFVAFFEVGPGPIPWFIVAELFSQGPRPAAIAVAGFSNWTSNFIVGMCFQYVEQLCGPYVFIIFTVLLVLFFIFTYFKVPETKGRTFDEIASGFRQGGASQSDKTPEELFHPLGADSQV

Take `CCN(CCCN1CCCCC1)c1cc(C)nc(Nc2ccc(C)cc2)n1`: the figures for the inhibition in test [1], in test [2] and in test [3] were 0%, 1.61% and 0.31%, respectively.
As to `COc1cccc(CN2CCN(C(c3ccccc3)c3ccccc3)CC2)c1O`, the inhibition in test [1] was determined as 6.87%; in test [2] it was 6.03%; in test [3], 2.74%.
As for `COc1ccc(-c2ccc(CNC(=O)c3cccc(C#N)c3)c(F)c2)cc1CN1CCCN(C)CC1`, the inhibition in test [1] was 0.77%; in test [2] it was -4.93%; in test [3], 0.55%.
`COc1ccc(C(=O)Nc2nonc2-c2ccc(OC)c(OC)c2)cc1Cl`: the values for the inhibition in test [1], in test [2] and in test [3] were -0.82%, -0.18% and -0.55%, respectively.
